Bioassay records deposited in PubChem by several laboratories.
Rtt109 Vps75: inhibitors of C. albicans Rtt109/Vps75 HAT, primary screen, biochemical, ThioGlo CoA-SH fluorescence, plate reader | Histone acetyltransferase RTT109 (Candida albicans (strain SC5314 / ATCC MYA-2876)), … | purified Rtt109/Vps75, 4 h | inhibition, % at 34.9 µM | 0.16% of 330,000 active | AID 540336, 2011;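 active = inhibition of at least 50% in every replicate; inconclusive = best replicate reaches 50% inhibition but some replicates fall short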
Target sequence (Q5AAJ8 whole entry, looked up): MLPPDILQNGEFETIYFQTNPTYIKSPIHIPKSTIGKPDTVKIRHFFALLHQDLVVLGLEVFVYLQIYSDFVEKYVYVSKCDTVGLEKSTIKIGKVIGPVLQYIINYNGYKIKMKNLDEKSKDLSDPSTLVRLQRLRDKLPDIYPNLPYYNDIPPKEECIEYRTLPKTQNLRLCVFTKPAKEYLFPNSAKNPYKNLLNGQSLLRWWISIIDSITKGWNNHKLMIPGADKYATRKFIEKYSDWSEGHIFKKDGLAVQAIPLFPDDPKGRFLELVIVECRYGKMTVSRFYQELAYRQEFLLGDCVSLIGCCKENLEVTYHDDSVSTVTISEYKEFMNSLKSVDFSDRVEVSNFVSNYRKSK
Rce1 inhib: yeast Rce1p protease inhibitors, primary screen, biochemical, fluorescence, cell-free homogeneous; CAAX prenyl protease 2 (Saccharomyces cerevisiae (strain ATCC 204508 / S288c)), Q03530; yeast membranes, quenched prenylated peptide cleavage fluorescence; calls only; 0.27% of 290,000 active; AID 2563, 2010;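 active = fall in fluorescence gain of 50% or more versus controls, with final raw signal at or below 3038400; inconclusive = same 50% fall but final raw signal above 3038400; inactive = fall in fluorescence gain under 50%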;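 note: plate controls were neutral control wells for no effect and wells lacking membranes for full effect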
Target sequence (Q03530 whole entry, looked up): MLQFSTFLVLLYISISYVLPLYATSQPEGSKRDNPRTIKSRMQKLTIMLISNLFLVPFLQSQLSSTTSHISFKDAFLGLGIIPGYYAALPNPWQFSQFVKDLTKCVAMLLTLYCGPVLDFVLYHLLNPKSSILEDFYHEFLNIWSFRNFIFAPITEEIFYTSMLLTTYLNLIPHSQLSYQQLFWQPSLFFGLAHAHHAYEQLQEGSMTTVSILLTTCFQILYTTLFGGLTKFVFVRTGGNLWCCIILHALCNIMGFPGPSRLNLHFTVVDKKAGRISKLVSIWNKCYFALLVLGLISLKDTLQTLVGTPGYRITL
ALR inh: inhibitors of human ALR sulfhydryl oxidase, primary screen, biochemical, H2O2 detection, HRP-luminol luminescence, single point; 3.8% of 290,000 active; FAD-linked sulfhydryl oxidase ALR (Homo sapiens), P55789; purified ALR, DTT oxidation; inhibition, % (test concentration not listed); AID 485317, 2010;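 active = mean replicate inhibition above about 79%, with every replicate also reaching it, limit read from the data; inconclusive = only one of the two criteria met; inactive = mean below limit and not every replicate reaching it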
HDAC3 inhib: HDAC3 deacetylase inhibitors, primary screen, biochemical, fluorescence, cell-free homogeneous | Histone deacetylase 3 (Homo sapiens), O15379 | recombinant HDAC3, fluorogenic peptide/trypsin coupled | inhibition, % at 8.3 µM | 0.15% of 320,000 active | AID 2718, 2010; in the data active = inhibition above about 26%, passing the limit was not always enough; inconclusive = no clear call, values can overlap the other calls
GRK2 aptamer HTS: compounds blocking aptamer binding on GRK2 – biochemical, human GRK2, bead flow cytometry, HTS, primary screen. Beta-adrenergic receptor kinase 1 (Homo sapiens), P25098. FAM-aptamer displacement from GRK2. inhibition of aptamer binding, % at 10 µM. 0.59% of 330,000 active;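 active = inhibition of aptamer binding above 40%, roughly 3 SD of noise, on plates passing a quality check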;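 note: median bead fluorescence of bound FAM aptamer so fluorescent compounds give negative values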
Efflux pump inh: inhibitors of Candida efflux pumps in yeast, primary screen, S. cerevisiae, Nile Red, multiplex; S. cerevisiae Candida pump triplex; inhibition, % at 10 µM; 0.44% of 330,000 active; AID 485275, 2010;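 active = plate passing quality check with inhibition over a set limit, or well fluorescence over plate mean plus 4 SD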;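 note: Nile Red retained in pooled yeast measured as flow cytometry median fluorescence; 0% = buffer negative control and 100% = Enniatin B positive control; higher means more Nile Red kept so more efflux inhibition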
* = called active by the depositor; i = inactive; ? = inconclusive; · = no result given; + = active, no number. Shown are actives, neighbours in structure and some others; about 4.5% of the full set was active somewhere.

SMILES | Rtt109 Vps75 | Rce1 inhib | ALR inh | HDAC3 inhib | GRK2 aptamer HTS | Efflux pump inh
Cc1cc(NS(=O)(=O)c2ccc(NC(=O)CSc3nc4ncc(Br)cc4[nH]3)cc2)nc(C)n1 | -7.3 | i | 98.8* | -0.1 | 0.0 | 0.0
COc1cccc(-c2nn(C)c3sc(C(=O)N4CCN(c5ccccn5)CC4)cc23)c1 | 51.3* | i | -4.1 | 11.8 | 2.0 | 0.1
NNCCc1ccccc1 | 4.6 | i | 99.1* | 2.2 | 0.0 | -0.2
COc1cc(/C=C/C(=O)OCC(=O)Nc2ccccc2Sc2ccc(Cl)cc2)ccc1O | -1.6 | i | 91.2* | -1.4 | 0.0 | 0.0
Cc1ccc(C(=O)Nc2ccc(O)cc2C(=O)O)cc1 | -4.7 | i | 36.5 | 0.2 | 0.0 | 3.6
COc1ccc(N(C)S(=O)(=O)c2cccc(C(=O)Nc3nc(C)c(C(C)=O)s3)c2)cc1 | 9.0 | · | 99.0* | 4.2 | 0.0 | 0.4
O=C(CSc1nnc(-c2ccco2)n1Cc1ccccc1)c1ccccc1 | 0.2 | i | 18.7 | 4.0 | 1.0 | -0.1
CN(C)S(=O)(=O)c1cccc(-c2cn3ccccc3n2)c1 | 3.8 | i | 99.3* | -4.3 | 0.0 | -0.1
COc1ccc(N/N=C(\C#N)C(=N)N2CCCCC2)cc1 | -5.8 | i | 99.1* | -0.5 | 1.0 | -0.1
Cc1cc(=O)[nH]c(NN=Cc2cc(Br)ccc2O)n1 | -2.4 | · | · | · | · | ·
O=C1CN(S(=O)(=O)c2ccc([N+](=O)[O-])cc2)CC(=O)N1 | -10.0 | + | · | -6.1 | 0.0 | 0.0
CCN1C(=O)CC(NCc2ccc(S(N)(=O)=O)cc2)C1=O (stereo not drawn) | -17.0 | i | -0.6 | -3.3 | 0.0 | 0.0
CCOc1ccc(NC(=O)CSc2nc(=O)n(CCCN3CCOCC3)c3c2CCC3)cc1 | 6.6 | i | 97.4* | 2.5 | 0.0 | -0.1
Cc1ccc(CNC(=O)CSc2nc3ccccc3c(=O)n2CCCO)cc1 | 2.1 | i | -4.9 | 0.4 | 0.0 | 0.0
CC(=O)Oc1oc(-c2ccccc2)nc1/C=N/c1ccccn1 | 0.1 | i | 39.8 | 83.5* | 3.0 | -0.6
CC1CC(C)CN(C(=O)Cn2cc(C=O)c3ccccc32)C1 (stereo not drawn) | 8.3 | i | -2.5 | · | 0.0 | -0.1
CCOC(=O)CSc1nc2cc(C(=O)OC)ccc2c(=O)n1CCN1CCOCC1 | 0.2 | i | · | 4.1 | 0.0 | 0.0
COc1cc(CNc2ccc3[nH]c(=O)[nH]c3c2)cc(Cl)c1OCC(=O)NC(C)(C)C | 30.3 | i | 97.6* | -0.1 | 0.0 | 0.1
CCCCC(CCC(=O)O)(C(=O)OCC)c1csc(Nc2ccccc2)n1 (stereo not drawn) | 2.6 | i | 95.8* | -6.5 | 1.0 | 0.1
CCCN1CCCc2cc(CN(CCCN3CCOCC3)C(=O)Nc3ccc(OCC)cc3)ccc21 | 2.1 | i | 99.3* | 6.1 | 2.0 | 0.0
Cc1ccc(-c2cc(C(=O)N3CCCCCC3)no2)cc1 | -13.7 | i | -1.2 | -2.7 | 1.0 | 0.0
C[C@@H]1CN([C@@H](C)CO)C(=O)c2cc(NS(C)(=O)=O)ccc2O[C@@H]1CN(C)Cc1ccc(C(F)(F)F)cc1 | 10.1 | · | · | · | · | ·
N#CC(C(=O)Nc1ccccc1)=C1Nc2ccccc2N1 | 6.2 | i | 86.1* | 8.2 | 0.0 | 0.0
COc1ccc(N2Cc3cccc(C(=O)NC(C)CCc4ccco4)c3C2=O)cc1 (stereo not drawn) | 16.5 | i | 98.5* | -1.5 | 5.0 | 0.0
CCc1ccc(NC(=S)NC2CCN(Cc3ccccc3)CC2)cc1 | 7.3 | i | 96.3* | -0.4 | 0.0 | 0.0
SMILES | Rtt109 Vps75 | Rce1 inhib | ALR inh | HDAC3 inhib | GRK2 aptamer HTS | Efflux pump inh
Cc1cc(C)nc(OC(C(=O)O)C(OCCc2ccccc2)(c2ccc(F)cc2)c2ccc(F)cc2)n1 (stereo not drawn) | 0.7 | i | -43.3 | 0.1 | 1.0 | 0.1
Cc1ccccc1NC(=O)/C(=C/c1ccco1)c1ccccc1 | -0.7 | i | 83.5* | 1.4 | 2.0 | -0.1
CN(C)c1ccc(C2CC(=O)OC3=C2C(=O)CC(C)(C)C3)cc1 (stereo not drawn) | 3.9 | i | 98.7* | 1.5 | 9.0 | -0.1
CCCCN(C(=O)CCC(=O)Nc1cc(C)on1)C(C(=O)NC(C)(C)C)c1cccc(OC)c1OC (stereo not drawn) | -6.0 | i | 0.5 | 1.8 | 0.0 | 0.0
Cc1cc(NC(=O)CSc2c3c(nc4ccccc24)CCC3)no1 | -8.8 | i | 97.9* | 6.2 | 3.0 | -0.2
CCOC(=O)CCNC(=O)N1CCCC(N(C)CCc2ccc(OC)c(OC)c2)C1 (stereo not drawn) | -6.2 | i | · | 4.9 | 5.0 | 0.0
O=C1OC(c2ccccc2)=N/C1=C\C=C\c1ccco1 | 21.7 | i | · | 41.4* | 3.0 | -0.1
Cn1c(SCc2ccc(C#N)cc2Cl)nc2ccccc21 | -3.5 | i | 95.9* | 14.8 | 2.0 | -0.1
CC(C)N=Cc1c(O)[nH]c2ccccc12 | 2.5 | i | 98.8* | 1.7 | 1.0 | 0.0
CCCCOC(=O)Nc1ccc(C(N)=O)cc1 | -7.3 | i | -3.1 | -0.1 | 0.0 | 0.2
CNc1nc(Nc2ccc(C(C)=O)cc2)nc(OC(C(F)(F)F)C(F)(F)F)n1 | -0.4 | i | 100.3* | 3.7 | 0.0 | 0.1
CCn1c(=O)c2c(nc(SCC(=O)Nc3ccccc3)n2C)n(C)c1=O | 2.9 | i | -4.8 | 0.0 | 0.0 | -0.1
O=C(Nc1ncccc1O)c1ccc(S(=O)(=O)Nc2ccccc2)cc1 | 1.6 | i | -0.5 | · | 4.0 | 0.0
CCN(CC)c1ccc(C2C3CCCCC3(O)CCN2C(=O)c2cccs2)cc1 (stereo not drawn) | 16.1 | i | · | 1.3 | 0.0 | -0.2
CCCCCOCC1CC(C/C(C)=N/Nc2nc(-c3ccccc3)cs2)C(=O)O1 (stereo not drawn) | -14.8 | i | 96.0* | -1.2 | · | -0.1
CN(C)c1ccc(C(=S)N2CCCCC2)cc1 | 8.5 | i | -2.6 | -19.6 | 0.0 | -0.1
O=C(NCc1ccco1)c1cnc2ccccn2c1=O | -1.1 | i | -9.0 | -6.3 | 3.0 | 0.3
COc1ccc(-n2c(=O)c(CCC(=O)N3CCC(C)CC3)nc3ccccc32)cc1 | 5.3 | · | · | 4.9 | 2.0 | 0.1
Cc1ccc(OC(=O)c2ccc(Br)o2)cc1 | 11.4 | i | 8.1 | 7.9 | 3.0 | -0.1
Cc1nc2ccc(Cc3ccc4nc(C)[nH]c4c3)cc2[nH]1 | -2.0 | i | -12.6 | -4.0 | 0.0 | 0.2
Cc1ccc(-c2nc(CS(=O)CC(=O)NCCN3CCCC3)c(C)o2)cc1 (stereo not drawn) | 18.2 | i | 98.8* | 1.5 | 0.0 | 0.2
Cc1occc1C(=O)Nc1ccc2c(c1)CCC2 | 2.4 | i | 96.2* | 2.2 | 0.0 | 0.4
